NALP3 yeast inh = NALP3 inhibition in yeast | AID 2825 | inhibition, % at 10 µM | hit rate 0.39% among 330,000 | Yeast reconstituted NLRP3/ASC/caspase-1, beta-gal luminescence, 24 h;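 active = inhibition of 50% or more; inactive = inhibition below 50%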
TIM10 inh = TIM10 yeast growth inhibition. S. cerevisiae TIM10 strain growth, BacTiter-Glo luminescence, 24 h. inhibition, % at 10 µM. hit rate 1.4% among 330,000. AID 463195;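 active = inhibition of 40% or more at the single tested concentration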;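 note: wild-type TIM10 isogenic control strain grown at permissive 25 °C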
NALP1 yeast inh = NALP1 inhibition; S. cerevisiae NALP1/ASC/caspase-1 growth, X-gal OD620, 72 h; inhibition, % at 10 µM; hit rate 0.61% among 280,000; in the data active = inhibition mostly above about 24%, no sharp cut-off; inactive = mostly below about 32%
tim23-1 inh = tim23-1 yeast growth inhibition | S. cerevisiae tim23-1 growth, BacTiter-Glo luminescence, 24 h | inhibition, % at 20 µM | hit rate 1.3% among 330,000;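 active = growth inhibition of the mutant yeast at or above 50%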;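 note: temperature-sensitive mutant grown at 25 °C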
tim10-1 inh = growth inhibitors of tim10-1 mutant yeast | S. cerevisiae tim10-1 ts strain growth, BacTiter-Glo, 24 h | AID 463190 | inhibition, % at 20 µM | hit rate 2.2% among 330,000;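 active = inhibition of at least 40%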;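 note: mutant grown at 25 °C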
tim10-1 conf = tim10-1 yeast growth inhibition, confirmed; shares compounds with tim10-1 inh; S. cerevisiae tim10-1 ts strain growth, BacTiter-Glo, 24 h; inhibition, % at 20 µM; hit rate 56% among 7,400; AID 463213;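 active = inhibition of yeast growth at or above a set limit in either of two repeat tests at 20 µM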;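 note: tim10-1 mutant grown at permissive 25 °C to find synthetic lethal compounds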
tim10 confirm = confirmation of TIM10 yeast growth inhibitors. S. cerevisiae tim10 strain growth, BacTiter-Glo luminescence, 24 h. shares compounds with TIM10 inh. hit rate 63% among 4,600. inhibition, % at 10 µM;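 active = inhibition of yeast growth at or above a set limit in either of two replicates at 10 µM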; note: this counterscreen used the strain with wild-type TIM10
Numbers stand for hits; n = inactive; x = no result shown. Only some compounds are listed: those with a hit (about 4% of all), similar ones and a draw of the others.

SMILES	NALP3 yeast inh	TIM10 inh	NALP1 yeast inh	tim23-1 inh	tim10-1 inh	tim10-1 conf	tim10 confirm
CC(c1ccco1)N(C(=O)C12CC3CC(CC(C3)C1)C2)c1ccccn1 (stereo not given)	n	46	n	n	43	36	n
FC(F)Sc1ccc(NC(=S)NC2CCCC2)cc1	n	58.9	n	n	53.2	41.0	n
CCCS(=O)(=O)c1nc(S(=O)(=O)c2ccc(C)cc2)c(NCCCN2CCCC2=O)s1	n	n	n	n	n	x	x
O=C(/C=C/Nc1ccc(S(=O)(=O)Nc2ncccn2)cc1)c1ccc2ccccc2c1	n	n	n	n	n	x	x
COc1ccc(NC(=O)Nc2cccc3c2O[C@@H](CN(C)CC2CCCCC2)[C@@H](C)CN([C@H](C)CO)C3=O)cc1	n	n	x	n	n	x	x
CCCn1cnc2cc(NCc3ccc(Br)cc3)ccc21	n	52	n	n	43	n	50
COc1ccc(CCNC(=O)[C@@H](NC(=O)c2ccccc2F)C(C)C)cc1OC	n	n	n	n	n	x	x
COc1cc(/C=C2\SC(c3ccc(C)cc3)=NC2=O)ccc1O	n	46	n	n	52	31	43
CCOC(=O)C1CCN(S(=O)(=O)c2cccc(-c3cn4cccc(C)c4n3)c2)CC1	n	50	n	n	55	n	n
O=C(NCc1ccc(OC(F)(F)F)cc1)C1CCC(=O)N(C2CC2)C1 (stereo not given)	n	n	n	n	n	x	x
CC(=O)Nc1ccc(S(=O)(=O)N2CCSC2c2ccc(C)cc2)cc1 (stereo not given)	n	42	n	n	41	n	34
Oc1c(Br)cc(Br)cc1CNc1ccc(F)cc1	n	n	n	n	n	x	x
COc1ccc(C(=O)Nc2nc3ccccc3[nH]2)cc1OC	n	n	n	n	n	x	x
CCN(CC)C(=O)CSc1nsc(SCC(=O)N(CC)CC)c1C#N	n	n	n	n	n	x	x
CCS(=O)(=O)c1ncc(Cl)c(C(=O)Nc2ccccc2OC)n1	n	n	n	n	n	x	x
Cc1nc2ccccc2c(=O)n1/N=C/c1ccccc1O	n	n	n	n	n	x	x
Cc1cc(C)c(NC(=O)CN(C)C(=O)CCC(=O)c2ccc(C)s2)c(C)c1	n	n	x	n	n	x	x
CC(=O)O[C@]1(C(C)=O)CC[C@H]2[C@@H]3C=C(Cl)C4=CC(=O)[C@@H]5C[C@@H]5[C@]4(C)[C@H]3CC[C@@]21C	n	n	x	n	n	x	x
COc1cc2c(cc1OC)CN(C(=O)c1ccc3[nH]c(C)c(C)c3c1)CC2	n	n	n	n	n	x	x
N=c1c2c(-c3ccccc3)c(-c3ccccc3)n(Cc3ccccc3)c2ncn1CCO	n	47.8	n	n	46.8	36.3	n
Cn1c(=NC(=O)CS(=O)(=O)c2ccccc2)sc2ccccc21	n	n	x	n	n	x	x
COc1cccc(Nc2nc(-c3cccs3)nc3ccccc23)c1	n	48	n	n	53	36	45
Oc1ccc(/C=N/Nc2ccc(C(F)(F)F)cn2)cc1	n	48	n	n	44	n	n
O=[N+]([O-])c1cccnc1N1CCC(c2cc(-c3cccc(C(F)(F)F)c3)n[nH]2)CC1	n	51.9	n	n	43.2	29.8	n
COc1ccc(-c2cn[nH]c2-c2ccc(OCc3ccc([N+](=O)[O-])cc3)cc2O)cc1	n	42	n	n	47	n	n
SMILES	NALP3 yeast inh	TIM10 inh	NALP1 yeast inh	tim23-1 inh	tim10-1 inh	tim10-1 conf	tim10 confirm
Cc1ccc(C(=O)O/N=C2/CC3CCC2(C)[C@@]3(C)CBr)cc1 (stereo not given in full)	n	n	n	n	n	x	x
COc1ccc(OC)c(C2C=C(C34CC5CC(CC(C5)C3)C4)NC(=S)N2)c1 (stereo not given)	n	40.6	n	n	46.7	n	n
CCn1c(=S)sc2c(=O)n(CC(=O)Nc3cccc(OC)c3)c(C)nc21	n	n	n	n	n	x	x
Cc1cccc(C(=O)NC(=S)Nc2ccc(Cc3ccncc3)cc2)c1	n	45.9	n	n	47.8	30.8	34.5
CC1=C(C)/C(=N\OS(=O)(=O)c2ccc(C)cc2)C=CC1=O	x	x	n	x	x	x	x
O=C(CC12CC3CC(CC(C3)C1)C2)NCC(=O)OCc1cc(=O)oc2ccc3ccccc3c12	n	44	n	n	41	n	n
Cc1cccc(C)c1N=Cc1c(O)n(-c2nccs2)c(=O)c2ccccc12	n	55	n	n	46	41	n
